Several values for one entry are separate records, joined by “and”; a condition that tells them apart may be missing. Identical values can stand only once. Activity calls are given as the source filed them. Unless noted, the rule behind the calls is not given here.
Legend:
[1] = resazurin metabolic signal in HepG2 cells – cell-based, resazurin fluorescence, 24 h, PK04 Diversity Set, profiling panel (AID 1172); conditions: HepG2 viability, higher = more signal
[2] = budding yeast growth changes without added modifier – OD600, strain BY4716, 24 h, basal condition, primary screen (AID 1173); conditions: S. cerevisiae BY4716 growth, OD600, 24 h; higher = more signal, called active from +8 up or from −8 down
[3] = viability profiling in MM1S myeloma cells – cell-based, resazurin fluorescence, basal, 24 h, PK04 Diversity Set, profiling panel (AID 1174); conditions: higher = more signal, called active from +8 up or from −8 down;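 note: MM1S multiple myeloma cell line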
[4] = molecular target: Dihydroorotate dehydrogenase (quinone), mitochondrial (Plasmodium falciparum (isolate 3D7)) (UniProt Q08210); assay: inhibition of P. falciparum DHODH – biochemical, C-terminal His tag, absorbance 600 nm, primary screen (AID 1175); conditions: PfDHODH enzyme, DCIP absorbance 600 nm; higher = more signal, called active from +8 up or from −8 down;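 note: recombinant parasite enzyme with a five histidine tag at its C terminus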
[5] = inhibition of PAO1 biofilm formation – strain PAO1, LB-PBS medium, absorbance 600 nm, primary screen (AID 1176); conditions: P. aeruginosa PAO1 growth/biofilm, A600, 12 h; higher = more signal
[6] = growth modulation of vineyard yeast isolate – strain RM11-1a, OD600, basal, 24 h, primary screen (AID 1177);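 note: cultures grown under basal conditions with no added stressor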; conditions: S. cerevisiae RM11-1a growth, OD600, 24 h; higher = more signal, called active from +8 up or from −8 down
[7] = growth of efflux-deficient E. coli DRC39 – strain DRC39, OD650, 24 h, E. coli filamentation inducers, primary screen (AID 1178);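 note: growth measured as culture turbidity by optical density at 650 nm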; conditions: E. coli DRC39 acrAB, higher = more signal, called active from +8 up or from −8 down
[8] = growth of efflux-deficient E. coli DRC39 – strain DRC39, OD650, 48 h, E. coli filamentation inducers, primary screen (AID 1179);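 note: screen aims at cell division blockers that make cells filament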; conditions: E. coli DRC39 delta-acrAB growth, higher = more signal, called active from +8 up or from −8 down
[9] = viability profiling in RPMI8226 myeloma cells – cell-based, resazurin fluorescence, basal, 24 h, PK04 Diversity Set, profiling panel (AID 1180); conditions: higher = more signal;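 note: RPMI8826 multiple myeloma cell line at 5000 cells per well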
[10] = molecular target: E3 ubiquitin-protein ligase XIAP (Homo sapiens) (UniProt P98170); assay: small molecules binding XIAP protein – biophysical, small-molecule microarray, fluorescence 635 nm, primary screen (AID 1181); conditions: higher = more signal;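 note: score merges 667 nm emission and signal to noise over triplicate slides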
[11] = tested on: XIP peptide (Xip251-270) binding; assay: XIP fragment 251-270 binding compounds – biochemical, small-molecule microarray, fluorescence 635/667 nm, 0.1 µg/mL protein, primary screen (AID 1182); conditions: fluorescent protein binding, 635 nm, higher = more signal, called active from +8 up or from −8 down
XIP peptide (Xip251-270) = assay: compounds binding XIP fragment 251-270 – biochemical, small-molecule microarray, fluorescence 635/667 nm, 0.5 µg/mL protein, primary screen (AID 1183); conditions: fluorescence 635 nm, higher = more signal
[12] = blood-stage malaria parasite viability loss – strain 3D7, DAPI fluorescence, 100 nL, primary screen (AID 1184);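 note: parasites grown inside human red blood cells in medium with human serum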; conditions: P. falciparum 3D7 growth, 3 d, higher = more signal
[13] = molecular target: Homeobox protein Hox-A13 (Mus musculus) (UniProt Q62424); assay: disruptors of Hoxa13 oligonucleotide interaction – biochemical, fluorescence polarization, labeled oligonucleotide, primary screen (AID 1185); conditions: Hoxa13:DNA binding, 15 min, higher = more signal, called active from +8 up or from −8 down
Sequence of Homeobox protein Hox-A13 (Mus musculus) (Q62424 whole entry, looked up): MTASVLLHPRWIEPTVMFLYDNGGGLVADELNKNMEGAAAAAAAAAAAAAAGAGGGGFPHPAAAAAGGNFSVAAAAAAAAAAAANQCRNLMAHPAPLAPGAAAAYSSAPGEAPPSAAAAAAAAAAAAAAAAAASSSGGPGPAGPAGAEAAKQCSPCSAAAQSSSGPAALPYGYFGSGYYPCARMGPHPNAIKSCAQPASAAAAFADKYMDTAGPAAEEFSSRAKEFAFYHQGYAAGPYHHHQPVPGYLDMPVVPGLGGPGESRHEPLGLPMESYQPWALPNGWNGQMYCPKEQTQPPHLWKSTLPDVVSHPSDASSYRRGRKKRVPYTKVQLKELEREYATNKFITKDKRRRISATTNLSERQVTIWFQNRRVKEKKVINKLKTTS

Sequence of E3 ubiquitin-protein ligase XIAP (Homo sapiens) (P98170 whole entry, looked up, the tested form may be a part): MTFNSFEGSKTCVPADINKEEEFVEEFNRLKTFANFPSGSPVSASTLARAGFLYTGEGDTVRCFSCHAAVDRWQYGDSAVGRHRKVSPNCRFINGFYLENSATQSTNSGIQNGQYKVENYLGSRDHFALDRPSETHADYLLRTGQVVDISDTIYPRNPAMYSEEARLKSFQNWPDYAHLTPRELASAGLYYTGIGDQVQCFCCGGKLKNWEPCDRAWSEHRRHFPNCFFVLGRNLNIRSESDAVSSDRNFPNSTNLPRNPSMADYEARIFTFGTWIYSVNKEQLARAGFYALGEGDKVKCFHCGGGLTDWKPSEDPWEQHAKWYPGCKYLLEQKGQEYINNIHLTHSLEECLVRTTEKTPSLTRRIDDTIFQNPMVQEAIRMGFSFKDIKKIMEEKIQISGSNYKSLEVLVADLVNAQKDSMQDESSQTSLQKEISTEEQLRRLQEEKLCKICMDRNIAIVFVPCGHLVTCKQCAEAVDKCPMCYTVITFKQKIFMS
Sequence of Dihydroorotate dehydrogenase (quinone), mitochondrial (Plasmodium falciparum (isolate 3D7)) (Q08210 whole entry, looked up): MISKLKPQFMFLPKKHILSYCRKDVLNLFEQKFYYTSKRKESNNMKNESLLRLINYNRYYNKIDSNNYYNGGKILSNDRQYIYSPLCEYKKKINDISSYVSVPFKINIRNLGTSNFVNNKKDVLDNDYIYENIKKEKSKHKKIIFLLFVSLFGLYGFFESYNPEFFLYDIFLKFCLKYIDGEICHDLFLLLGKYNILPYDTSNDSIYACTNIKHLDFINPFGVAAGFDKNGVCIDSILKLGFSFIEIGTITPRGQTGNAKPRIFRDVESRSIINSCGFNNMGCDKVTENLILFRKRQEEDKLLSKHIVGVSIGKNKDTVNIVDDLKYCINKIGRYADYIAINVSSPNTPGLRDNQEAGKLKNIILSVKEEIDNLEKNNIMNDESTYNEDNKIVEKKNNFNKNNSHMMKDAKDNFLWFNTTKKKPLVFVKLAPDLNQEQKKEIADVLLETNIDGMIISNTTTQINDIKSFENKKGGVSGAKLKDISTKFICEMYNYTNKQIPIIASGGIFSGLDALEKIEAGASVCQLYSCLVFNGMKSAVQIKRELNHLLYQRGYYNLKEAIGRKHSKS

Structure (SMILES)	z-score [1]	z-score [2]	z-score [3]	composite z-score [4]	z-score [5]	z-score [6]	z-score [7]	z-score [8]	z-score [9]	composite z-score [10]	composite z-score [11]	composite z-score (XIP peptide (Xip251-270))	z-score [12]	z-score [13]
CCN1C(=O)[C@H]2[C@H]3[C@H](O)[C@H](O)CC(=NOC[C@@H](O)COCc4ccco4)[C@@H]3CC[C@H]2C1=O	-0.113 and -1.03	1.31 (inactive) and 0.252 (inactive)	-0.413 (inactive) and -0.696 (inactive)	0.489 (inactive) and 0.529 (inactive)	-0.601 (inactive) and -0.385 (inactive)	0.567 (inactive) and 0.24 (inactive)	-0.357 (inactive) and -1.05 (inactive)	-0.463 (inactive) and -0.657 (inactive)	-0.575 and -0.287	-0.0666 and -0.121	-0.24 (inactive) and 1.01 (inactive)	0.232 and 0.595	0.0479 and -0.919	-0.849 (inactive) and -2.85 (inactive)
COC(=O)C1=C(C)N(Cc2ccccc2)[C@]23O[C@](C(=O)OC)(C(=O)N2[C@@H]1c1ccccc1)[C@@H](C(=O)OC)[C@H]3C(=O)OC	0.348 and -0.761	0.583 (inactive) and -0.704 (inactive)	0.409 (inactive) and -0.59 (inactive)	0.466 (inactive) and -0.412 (inactive)	0.177 (inactive) and 0.241 (inactive)	1.62 (inactive) and 0.72 (inactive)	0.148 (inactive) and 0.72 (inactive)	0.165 (inactive) and 0.532 (inactive)	0.537 and -0.332	-0.17 and -0.219	1.4 (inactive) and -0.409 (inactive)	-0.0215 and 0.118	-0.0831 and 0.255	-4.02 (inactive) and -0.38 (inactive)
O=C1[C@H]2[C@H]3[C@H](O)[C@H](O)CC(=NOCc4ccccc4)[C@H]3CC[C@H]2C(=O)N1Cc1ccccc1	0.447	-2.68 (inactive)	1.58 (inactive)	-2.59 (inactive)	0.106 (inactive)	-2.13 (inactive)	0.323 (inactive)	-0.777 (inactive)	0.719	-0.13	-0.0784 (inactive)	0.0748	-1.76	-1.09 (inactive)
CO[C@H]1COC(=O)CC=C[C@@H](C)COC(=O)[C@@H](OCc2ccccc2)C=C[C@@H]1C	0.537	-1.93 (inactive)	0.155 (inactive)	-0.825 (inactive)	-0.72 (inactive)	-0.78 (inactive)	0.84 (inactive)	0.929 (inactive)	0.142	-0.245	-0.147 (inactive)	-0.106	0.56	-0.383 (inactive)
CC(=O)OC[C@H]1O[C@H](C#CC(C)(C)C)C=C[C@@H]1OC(C)=O	-0.374	-0.854 (inactive)	-0.756 (inactive)	-0.187 (inactive)	-0.151 (inactive)	-0.066 (inactive)	0.545 (inactive)	0.221 (inactive)	-0.26	0.0237	0.853 (inactive)	0.575	1.32	-2.75 (inactive)
CC(C)CCN1CCc2nc(-c3ccccc3)c3c(c2C1)CO[C@@H](C)C3	-0.123	-1.08 (inactive)	-0.0881 (inactive)	-0.363 (inactive)	-0.188 (inactive)	0.396 (inactive)	0.66 (inactive)	0.0602 (inactive)	0.129	0.201	0.105 (inactive)	0.563	1.77	-3.47 (inactive)
COc1ccc(COC(=O)NN=C2C[C@@H](O)[C@@H](O)[C@@H]3[C@@H]4C(=O)N(C(C)(C)C)C(=O)[C@@H]4CC[C@H]23)cc1	-0.947	-1.8 (inactive)	-0.18 (inactive)	-1.31 (inactive)	0.541 (inactive)	-1.94 (inactive)	-0.21 (inactive)	0.0442 (inactive)	-0.571	-0.0845	2.23 (inactive)	0.801	0.189	0.471 (inactive)
COC(=O)C1=C(C)N(Cc2ccccc2)[C@]23O[C@](C(=O)OC)(C(=O)N2[C@@H]1c1ccccc1)[C@H]1C(=O)N(c2ccccc2)C(=O)[C@H]13	0.652 and 1.12	-1.07 (inactive) and -1.3 (inactive)	0.965 (inactive) and -0.165 (inactive)	-0.047 (inactive) and -0.335 (inactive)	-0.2 (inactive)	-0.215 (inactive) and 0.133 (inactive)	-0.308 (inactive) and 0.166 (inactive)	-0.306 (inactive) and 0.155 (inactive)	0.709 and 0.102	-0.0346 and -0.316	0.229 (inactive) and 0.555 (inactive)	-0.275 and -0.308	-0.391 and 1.02	-2.26 (inactive) and -1.88 (inactive)
CON(C)C(=O)c1nnc2c3ccccc3n(S(=O)(=O)c3ccc(C)cc3)c2n1	-0.311 and -0.466	-0.148 (inactive) and -0.378 (inactive)	-0.125 (inactive) and -0.498 (inactive)	0.354 (inactive) and -0.588 (inactive)	-0.446 (inactive) and 0.757 (inactive)	-0.469 (inactive) and -0.226 (inactive)	-0.339 (inactive) and 0.046 (inactive)	-0.512 (inactive) and -0.404 (inactive)	-0.691 and -0.232	-0.146 and 0.687	0.41 (inactive) and 0.536 (inactive)	0.632 and 0.305	-0.248 and -0.675	-5.36 (inactive) and -5.11 (inactive)
Cc1ccc(S(=O)(=O)N[C@@H]2COC(=O)CC=C[C@@H](C)[C@@H]3C=C[C@H](O)[C@@H](COC(=O)CC=C[C@H]2C)O3)cc1	-0.29 and 0.458	-0.595 (inactive) and 0.228 (inactive)	-0.0856 (inactive) and 0.441 (inactive)	0.178 (inactive) and -4.95 (inactive)	-0.212 (inactive) and -0.0781 (inactive)	-0.169 (inactive) and -0.14 (inactive)	0.245 (inactive) and -1.15 (inactive)	0.0957 (inactive) and -0.599 (inactive)	-0.541 and 0.341	-0.138 and -0.124	0.061 (inactive) and -0.148 (inactive)	-0.179 and 0.167	1.03 and -1.19	-1.86 (inactive) and -1.1 (inactive)
COC(=O)C1=C(C)N(Cc2ccccc2)C2=C(C(=O)c3ccccc3)[C@H](c3ccccc3)[C@@](O)(C(=O)OC)C(=O)N2[C@@H]1c1ccccc1	0.291 and 0.302	-1.07 (inactive) and -0.683 (inactive)	-1.34 (inactive) and -0.716 (inactive)	0.382 (inactive) and -0.214 (inactive)	0.875 (inactive) and -0.0538 (inactive)	1.27 (inactive) and 0.504 (inactive)	1.17 (inactive) and 0.312 (inactive)	0.592 (inactive) and 0.607 (inactive)	-0.56 and -0.7	0.0399 and -0.0118	-0.149 (inactive) and -0.059 (inactive)	0.675 and 0.323	-0.467 and 0.501	-1.74 (inactive) and -0.745 (inactive)
COC(=O)C1=C(C)N(Cc2ccccc2)[C@]23O[C@](C(=O)OC)(C(=O)N2[C@@H]1c1ccccc1)[C@@H](c1ccccc1)[C@@H]3C(=O)c1ccccc1	1.07 and 0.475	-1.84 (inactive) and -0.926 (inactive)	0.876 (inactive) and 0.459 (inactive)	0.78 (inactive) and 0.324 (inactive)	-0.0933 (inactive)	-1.37 (inactive) and -0.224 (inactive)	-0.603 (inactive) and 0.788 (inactive)	-0.263 (inactive) and 0.547 (inactive)	0.56 and 0.48	-0.209 and 0.0264	0.114 (inactive) and 0.416 (inactive)	-0.0935 and 0.0333	-0.362 and 0.318	-0.11 (inactive) and -0.0833 (inactive)
CCN1C(=O)[C@H]2[C@H]3[C@H](O)[C@H](O)CC(=NNC(=O)OCc4ccc(OC)cc4)[C@H]3CC[C@H]2C1=O	-1.02	0.199 (inactive)	-2.24 (inactive)	-0.223 (inactive)	-0.273 (inactive)	0.632 (inactive)	-0.0482 (inactive)	0.559 (inactive)	-1.38	0.0322	0.0568 (inactive)	0.267	0.38	0.429 (inactive)
CO[C@H]1COC(=O)CC=C[C@H](C)[C@H](OC)COC(=O)[C@@H](C)COC(=O)CC=C[C@@H]1C	0.492 and 0.464	-0.415 (inactive) and -1.07 (inactive)	0.429 (inactive) and 0.802 (inactive)	0.175 (inactive) and 0.55 (inactive)	-0.519 (inactive) and -0.118 (inactive)	-0.436 (inactive) and -0.638 (inactive)	0.945 (inactive) and 1.12 (inactive)	0.658 (inactive) and 1.09 (inactive)	0.168 and 0.365	0.0256 and -0.202	-0.205 (inactive) and 0.308 (inactive)	0.602 and -0.337	0.298 and 0.795	0.397 (inactive) and 0.774 (inactive)

From PubChem BioAssay
